# Source: PubChem BioAssay (EPA / NIEHS)
# Results filed as inconclusive are left out. Active and inactive are the calls of the source. The calls were made as follows: active = hit-call score of the fitted dose curve at least 0.9, where 1 is the maximum; inconclusive = response in the unintended direction; inactive = score below 0.9.
# Experiment: ATG_Hpa5_TRANS: Attagene TRANS-FACTORIAL HepG2 Assay for human GAL4-Hpa5 Hepatocyte Transcription Factor Basal Promoter (AID 2282975);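 also: hits are increases in reporter mRNA over DMSO baseline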
# Conditions: HepG2 Attagene GAL4-Hpa5 transcription reporter
# Procedure: ATG_TRANS is a cell-based, multiplexed-readout assay that uses HepG2, a human liver cell line, with measurements taken at 24 hours after chemical dosing in a 24-well plate.ATG_Hpa5_TRANS is one of 30 assay component(s) measured or calculated from the ATG_TRANS assay. It is designed to make measurements of mRNA induction, a form of inducible reporter, as detected with fluorescence intensity signals by Reverse transcription polymerase chain reaction (RT-PCR) and Capillary electrophoresis technology.Data from the assay component ATG_Hpa5_TRANS was analyzed into 1 assay endpoint. This assay endpoint, ATG_Hpa5_TRANS, was analyzed in the positive analysis fitting direction relative to DMSO as the negative control and baseline of activity. Using a type of inducible reporter, measures of mRNA for gain-of-signal activity can be used to understand the background control at the transcription factor-level as they relate to the gene . Furthermore, this assay endpoint can be referred to as a secondary readout, because this assay has produced multiple assay endpoints where this one serves a background control function. To generalize the intended target to other relatable targets, this assay endpoint is annotated to the background measurement intended target family, where the subfamily is internal marker.
# Human liver HepG2 cells are transiently transfected with multiple reporter transcription units (MRTUs) in 6-well plates using FuGene 6 reagent (Roche; 3 ml FuGene/1 mg DNA). The MRTU constructs are regulated by a cis-regulating element (promoter). […] A major difference between the CIS and TRANS system is that in CIS activities of endogenous TFs are measured, whereas the TRANS assay evaluates changes in activities of exogenous, chimeric NR-Gal4 proteins. […] At the end of 24 hour incubation, total RNA was isolated using TriZol reagent (Invitrogen). The isolated RNA is then reverse-transcribed using oligo(dT) primer and Mo-MLV reverse transcriptase (Invitrogen) with DNAse I (Ambion) treatment for 30 min. The one-tenth of the produced cDNA was amplified by PCR using Taq DNA polymerase (Invitrogen) and two reporter sequence-specific primers. The PCR products were fluorescently labeled by primer extension with 6-arboxyfluorescein (6-FAM) 5'-labeled reporter sequence-specific primer (2 min at 95 C, 20 s at 68 C and 10 min at 72 C) and these products were digested with 5U of HpaI (New England Biolabs) for 2h at 37 C. The fragments were purified using Qiaquick PCR columns (Qiagen), analyzed on an ABI 3130xL genetic analyzer (Applied Biosystems) with peak positions identified by using a set of X-rhodamine (ROX)-labeled MapMarker1000 molecular weight standards (BioVentures). The raw capillary electrophoresis data was processed using Attagraph software (Attagene).
row,Compound,outcome
1,CNC(=O)ON=CC(C)(C)SC,inactive
2,C=CC1(C)OC(=O)N(c2cc(Cl)cc(Cl)c2)C1=O (stereo not drawn),inactive
3,CCCC1COC(Cn2cncn2)(c2ccc(Cl)cc2Cl)O1 (stereo not drawn),inactive
4,COc1nc(NC(C)C)nc(NC(C)C)n1,inactive
5,CC(Oc1ccc(Cl)cc1Cl)C(=O)O (stereo not drawn),inactive
6,Fc1ccc(Oc2ccnc3cc(Cl)cc(Cl)c23)cc1,inactive
7,CC(C)Oc1cc(-n2nc(C(C)(C)C)oc2=O)c(Cl)cc1Cl,inactive
8,CCCN(CCC)c1c([N+](=O)[O-])cc(S(N)(=O)=O)cc1[N+](=O)[O-],inactive
9,COP(=S)(OC)Oc1nc(Cl)c(Cl)cc1Cl,inactive
10,CCOP(=S)(OCC)SCn1c(=O)oc2cc(Cl)ccc21,inactive
11,COc1nc(C)nc(NC(=O)NS(=O)(=O)c2ccccc2CCC(F)(F)F)n1,inactive
12,CCOc1cc(Oc2ccc(C(F)(F)F)cc2Cl)ccc1[N+](=O)[O-],inactive
13,O=C(Nc1ccccc1)Nc1ccnc(Cl)c1,inactive
14,COC(=O)C(C)Oc1ccc(Oc2ccc(Cl)cc2Cl)cc1 (stereo not drawn),inactive
15,COP(N)(=O)SC (stereo not drawn),inactive
16,OC(c1ccc(Cl)cc1)(c1cncnc1)c1ccccc1Cl (stereo not drawn),inactive
17,CO/C=C(/C(=O)OC)c1ccccc1Oc1cc(Oc2ccccc2C#N)ncn1,inactive

row,Compound,outcome
1,O=C(O)c1nc(Cl)ccc1Cl,inactive
2,Cc1c(F)c(F)c(COC(=O)C2C(/C=C(\Cl)C(F)(F)F)C2(C)C)c(F)c1F (stereo not drawn),inactive
3,CC1COC(Cn2cncn2)(c2ccc(Oc3ccc(Cl)cc3)cc2Cl)O1 (stereo not drawn),inactive
4,CCNc1nc(Cl)nc(NCC)n1,inactive
5,CCCCC(CC)COC(=O)c1ccccc1C(=O)OCC(CC)CCCC (stereo not drawn),inactive
6,C=CCC1=C(C)[C@@H](OC(=O)[C@@H]2[C@@H](C=C(C)C)C2(C)C)CC1=O,inactive
7,C#CCOS(=O)OC1CCCCC1Oc1ccc(C(C)(C)C)cc1 (stereo not drawn),inactive
8,CCOC(=O)C(Cl)Cc1cc(-n2nc(C)n(C(F)F)c2=O)c(F)cc1Cl (stereo not drawn),inactive
9,Cc1ccc(-c2c(Cl)nc(C#N)n2S(=O)(=O)N(C)C)cc1,inactive
10,N#CC(CCc1ccc(Cl)cc1)(Cn1cncn1)c1ccccc1 (stereo not drawn),inactive
11,COc1ccc(C(c2ccc(OC)cc2)C(Cl)(Cl)Cl)cc1,inactive
12,CCc1nn(C)c(C(=O)NCc2ccc(C(C)(C)C)cc2)c1Cl,inactive
13,Cc1cc(Cl)ccc1OCC(=O)O,inactive
14,CCCCNC(=O)OCC#CI,inactive
15,COC(=O)N(OC)c1ccccc1COc1ccn(-c2ccc(Cl)cc2)n1,inactive
16,CC(C)C1(C)N=C(c2nc3ccccc3cc2C(=O)O)NC1=O (stereo not drawn),inactive
